SARS PLpro yeast: qHTS of Yeast-based Assay for SARS-CoV PLP. AID 485353, 2010. actives 0.19% (n = 330,000). S. cerevisiae expressing SARS-CoV PLpro, growth rescue. Potency, µM (highest dose often 32.9 µM), for inactives: top-dose activity, positive = growth rescue, actives largely listed as activators; further: potency means the concentration at half of the fitted maximal effect; 0% is about no effect; nearly all actives have a fitted effect of over 55% in size
Shiga toxin inh: A qHTS for Small Molecule Inhibitors of Shiga Toxin. Vero cells, Shiga toxin protein synthesis inhibition reporter. inhibition, % at 38.7 µM. actives 9.2% (n = 290,000). AID 2315, 2010; in the data active means inhibition mostly above about 28%, no sharp cut-off; inactive means mostly below about 43%; further: 0% is about no effect
CHX counter: Cycloheximide Counterscreen for Small Molecule Inhibitors of Shiga Toxin; cell reporter, cycloheximide protein synthesis inhibition counterscreen; max response, %; actives 12% (n = 300,000); AID 2314, 2010; in the data active means max response mostly above about 13%, no sharp cut-off; inactive means mostly below about 14%; further: read at 38.3 µM for the half of the compounds with a filed dose; 0% is about no effect
NS1 function inh: qHTS Assay for Inhibitors of Influenza NS1 Protein Function; actives 0.4% (n = 270,000); Potency, µM (doses to about 46.1 µM), without a hit: top-dose activity, positive = more growth; further: potency means the concentration at half of the fitted maximal effect; actives are rising curves; nearly all actives have a fitted effect of over 50% in size
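Growth recovery, yeast-based: influenza A NS1 expressed in S. cerevisiae causes slow growth, and suppressors are detected by OD600. The parent strain without NS1 is used as positive control.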
The depositor's hits bear a star; ? = inconclusive; nt = no result given. Sampled rows, rich in hits. Any-hit rate of the full collection: about 12%. Unless noted, the call rests on the fitted dose curve.

SMILES	SARS PLpro yeast	Shiga toxin inh	CHX counter	NS1 function inh
COc1ccc(NC(=O)C2C3CCC(O3)C2C(=O)O)c(OC)c1 (configuration not stated)	-1%	37	29*	-6%
O=[N+]([O-])c1cc([N+](=O)[O-])c(Oc2cncc(Cl)c2)cc1NC1CCCCCCC1	-2%	-5	-2	-1%
CCCCNC(=O)CSc1nnc(C)c2c(C)n(-c3ccccc3)nc12	nt	74*	38*	nt
CCOc1ccc(/C=N/NC(=O)c2ccccc2O)cc1CN1CC2CC(C1)c1cccc(=O)n1C2 (configuration not stated)	-2%	nt	nt	nt
O=c1cc(-c2ccccc2)nc2cc(-c3ccco3)[nH]n12	1%	44	18*	8%
CCOc1ccc2nc(SCC(=O)N3CCCCCC3)c(C#N)cc2c1	-2%	16	8	-24%
Cc1cc(=O)[nH]c2sc(C(=O)N3c4ccccc4CC3C)c(N)c12 (configuration not stated)	1%	nt	nt	nt
CCc1ccc(-n2c(=O)c3c(C)c(C)sc3n(CC(=O)NCC3CCCO3)c2=O)cc1 (configuration not stated)	0%	-2	-8	nt
C=C(C)C1(O)OC(=O)C=C1OC (configuration not stated)	2%	14	8.5*	2%
COC(=O)c1ccc(CNC(=O)C(NC(=O)c2ccco2)C(C)C)cc1 (configuration not stated)	-2%	-6	-2	-5%
O=C1c2ccccc2C(=O)N1CCSc1nncs1	5%	7	-2	-10%
Cc1cccc(NC(=O)CN(c2ccc(F)cc2)S(C)(=O)=O)c1	-2%	-24	-11	-2%
CCCCn1c(N)c(N(CC(C)C)C(=O)C2CC(=O)N(c3ccc(CC)cc3)C2)c(=O)[nH]c1=O (configuration not stated)	-1%	nt	nt	nt
O=C1CSC(c2cccnc2)N1Cc1ccc(Cl)cc1Cl (configuration not stated)	-2%	20	-2	4%
COc1ccc(C)cc1NC(=O)c1cc2c(s1)CCC2	-49%	56	20*	-27%
CCCc1cc(=O)oc2cc(C)cc(OC(C)C(=O)NCC(O)c3ccccc3)c12 (configuration not stated)	-3%	-3	1	1%
O=C(Cc1ccccc1[N+](=O)[O-])OCc1cccc([N+](=O)[O-])c1	1%	92*	32*	-5%
S=C1NNC2(CC3CC2C2CCCC32)NN1 (configuration not stated)	1%	22	16*	nt
COC(=O)c1ccc(NC(=O)c2ccccc2-c2ccccc2C(=O)O)cc1	1%	-8	5	0%
c1ccc(CNc2ccc(CNc3ncn[nH]3)cc2)cc1	0%	24	18*	5%
O=C(CSc1ccc(-c2cccnc2)nn1)Nc1ccccc1C(F)(F)F	-3%	-10	7	-6%
CCCCNC(=O)Nc1ccnn1C1CCCCC1	?	-10	0	15%
CC(=O)N1CCc2cc(S(=O)(=O)CCC(=O)N(C)Cc3ccco3)ccc21	6%	-20	10	-8%
O=C(N/N=C/c1cccc(O)c1)c1cc(-c2ccccc2)nc2ccccc12	1%	22	9	-4%
CC(C)n1c(NCc2nc3ccccc3n2C)nc2ccccc21	-8%	0	1	-2%
SMILES	SARS PLpro yeast	Shiga toxin inh	CHX counter	NS1 function inh
O=C(Cc1ccccc1)N1CCc2ccccc21	9%	40*	27*	-4%
Cn1cc(SCC(=O)Nc2ccc3c(c2)OCCO3)c2ccccc21	-20%	63*	24*	-35%
Cc1ccc(Cl)cc1NC(=S)N1CCCCCC1	13%	-7	2	-1%
CCc1nc(SCc2ccc([N+](=O)[O-])cc2)n[nH]1	15%	76*	36*	22%
O=C(OCc1ccc(COC(=O)c2cccnc2Cl)cc1)c1cccnc1Cl	-1%	-6	-1	2%
O=C(COc1ccccc1)Nc1cccc(-c2nc3cc4ccccc4cc3[nH]2)c1	-30%	79*	70*	-92%
Cc1nc(NC(=O)c2ccccc2O)sc1C	-4%	41	18*	-10%
COc1ccc(OCCCCn2c(CO)nc3ccccc32)cc1	-2%	17	3	-4%
CC1CC(C)CN(C(=O)C(C)N2CCN(S(=O)(=O)c3cccs3)CC2)C1 (configuration not stated)	4%	nt	nt	nt
CCOC(=O)C(CC(=O)c1ccccc1)CC(=O)c1ccccc1	-1%	113*	39*	-7%
O=C(NC12CC3CC(CC(C3)C1)C2)c1ccccc1	-2%	19	-1	-3%
COC(=O)c1ccc(NC(=O)CCOc2ccccc2)cc1	-1%	37	22*	-10%
O=C1CC(SC(=Nc2ccccc2)Nc2ccccc2)C(=O)N1c1cccc2ccccc12 (configuration not stated)	2%	-1	-2	27%
COc1ccc(C)c2sc(N3CCCC3)nc12	3%	-8	-2	-60%
O=C(NCCC(=O)N1CCN(S(=O)(=O)c2ccccc2)CC1)c1ccc(Br)cc1	3%	nt	nt	nt
Cc1ccc(NC(=O)CC2NCCNC2=O)cc1 (configuration not stated)	0%	17	11*	-1%
Cc1nc(NC(=O)c2c(-c3ccccc3Cl)noc2C)sc1C	-1%	21	15	17%
C=CCNC(=O)C1CC(=O)N(c2ccc(OCc3ccccc3Cl)cc2)C1 (configuration not stated)	0%	33*	33*	-6%
Cc1c(CC(=O)O)c(=O)oc2cc3occ(-c4ccc(F)cc4)c3cc12	4%	-5	-1	4%
Cn1cc(Br)c(NC(=O)/C=C/C(=O)O)n1	1%	7	20	-1%
Clc1ccc(Nc2nc(C3CC3)cs2)cc1	24%	102*	56*	-52%
Cc1ccc(C(=O)Nc2ccc(Nc3ccccc3)cc2)c(Cl)c1	-2%	nt	-6	7%
O=C(CCc1nc2ccccc2[nH]c1=O)OCc1ccc(S(=O)(=O)N2CCOCC2)cc1	-2%	-3	-3	-10%
N#C/C(=C(/O)c1ccc2c(c1)OCO2)c1nc2cc(C(F)(F)F)ccc2s1	3%	nt	-1	-18%
COc1cccc(N2CCN(C(=O)c3ccc4nc(N5CCCCC5)sc4c3)CC2)c1	-7%	109*	77*	-60%
CCOC(=O)c1sc(NC(=O)c2cncc(Br)c2)nc1C	0%	56*	15	5%
COc1ccc(N=C2SC(CC(=O)Nc3ccccc3)C(=O)N2Cc2ccco2)cc1 (configuration not stated)	-27%	39*	9	-1%
COCCN(C(=O)c1ccc(N2C(=O)c3ccccc3C2=O)cc1)c1c(N)n(CC(C)C)c(=O)[nH]c1=O	-4%	nt	nt	nt

High-throughput results as filed in PubChem BioAssay.
